Records with an inconclusive call do not appear. The source made the active and inactive calls. Calls follow the shape of the dose curve; as a rule, active = well fitted inhibition curve with a large enough effect; inconclusive = small, poorly fitted or top-dose-only effect; inactive = flat fitted curve, though single readings scatter.
Each molecule was assayed against Dual specificity protein kinase CLK4 (Homo sapiens) (UniProt Q9HAZ1) (assay: Confirmation Assay for Inhibitors of CDC-like Kinase 4 (Kinase-Glo Assay)). Details: recombinant Clk4, Kinase-Glo ATP depletion luminescence; series mostly up to 47.7 µM.
Outline: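 RS repeat peptide (100 uM) and ATP (1 uM) phosphorylated by 25 nM Clk4 (final) in Tris pH 7.5 with MgCl2, EGTA, DTT and Triton X-100. After 4.5 h at room temperature, remaining ATP read as Kinase-Glo luminescence.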

Sequence of Dual specificity protein kinase CLK4 (Homo sapiens) (Q9HAZ1 whole entry, looked up): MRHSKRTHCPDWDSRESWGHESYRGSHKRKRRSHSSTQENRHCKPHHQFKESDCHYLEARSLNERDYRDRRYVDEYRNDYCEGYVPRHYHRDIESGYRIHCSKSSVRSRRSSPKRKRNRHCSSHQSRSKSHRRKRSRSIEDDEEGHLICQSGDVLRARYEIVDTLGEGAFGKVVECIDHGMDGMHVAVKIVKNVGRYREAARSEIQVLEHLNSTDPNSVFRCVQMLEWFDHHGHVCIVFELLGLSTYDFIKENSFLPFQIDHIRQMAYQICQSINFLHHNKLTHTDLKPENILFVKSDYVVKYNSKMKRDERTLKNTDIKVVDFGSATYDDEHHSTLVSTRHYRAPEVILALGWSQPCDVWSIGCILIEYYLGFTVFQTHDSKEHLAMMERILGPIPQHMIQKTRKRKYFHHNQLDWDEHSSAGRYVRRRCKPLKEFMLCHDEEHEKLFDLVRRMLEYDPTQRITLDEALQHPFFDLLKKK

Potency, active:
Cn1ccc2cc(-c3ccc4ncnc(NCc5cccs5)c4c3)ccc21 31600 nM
c1cncc(CNc2ncnc3ccc(-c4ccoc4)cc23)c1 631 nM
c1cncc(-c2ccc3ncnc(NCc4cccs4)c3c2)c1 3980 nM
Cc1ccsc1CNc1ncnc2ccc(-c3ccc4c(c3)OCO4)cc12 33.6 nM
NCCNc1ncnc2ccc(-c3ccc4c(c3)OCO4)cc12 73.3 nM
CCN(Cc1sccc1C)c1ncnc2ccc(-c3ccc4c(c3)OCO4)cc12 146 nM
COc1cccc(-c2ccc3ncnc(NCc4ccc5c(c4)OCO5)c3c2)c1 1410 nM
CCOC(=O)c1ccc(-c2ccc3ncnc(NCCc4cnc[nH]4)c3c2)o1 92.3 nM
Clc1cccc(-c2ccc3ncnc(NCc4cccs4)c3c2)c1 7940 nM
Cn1cncc1CNc1ncnc2ccc(-c3ccc4c(c3)OCO4)cc12 75.2 nM
c1csc(CNc2ncnc3cc(-c4ccc5c(c4)OCO5)ccc23)c1 11900 nM
Cc1ccc(CNc2ncnc3ccc(-c4ccoc4)cc23)o1 519 nM
c1nc(NCCc2cnc[nH]2)c2cc(-c3ccoc3)ccc2n1 412 nM
Fc1cccc(CNc2ncnc3ccc(-c4ccccc4Cl)cc23)c1 11200 nM
CN(Cc1ccco1)c1ncnc2ccc(-c3ccoc3)cc12 316 nM
CCOC(=O)c1ccoc1-c1ccc2ncnc(NCCc3cnc[nH]3)c2c1 23200 nM
CCN(Cc1cccs1)c1ncnc2ccc(-c3ccc4c(c3)OCO4)cc12 51.9 nM
Fc1cccc(CNc2ncnc3ccc(-c4cccnc4)cc23)c1 3980 nM
Cc1nc(CSc2ncnc3ccc(-c4ccc5c(c4)OCO5)cc23)cs1 184 nM
Cn1cnc(CCNc2ncnc3ccc(-c4ccc5c(c4)OCO5)cc23)c1 232 nM
c1csc(CNc2ncnc3ccc(-c4ccoc4)cc23)c1 184 nM
c1c[nH]c(CNc2ncnc3ccc(-c4ccoc4)cc23)n1 2920 nM
c1nc(NCc2ccc3c(c2)OCO3)c2cc(-c3ccc4c(c3)OCCO4)ccc2n1 2240 nM
Fc1cccc(CNc2ncnc3ccc(-c4cccc(Cl)c4)cc23)c1 7080 nM
Cc1cccc(-c2ccc3ncnc(NCc4cccc(F)c4)c3c2)c1 4470 nM
Cc1csc(CNc2ncnc3ccc(-c4ccoc4)cc23)c1 355 nM

— PubChem BioAssay AID1970 (National Center for Advancing Translational Sciences (NCATS), 2009)
